Measurements taken from PubChem BioAssay (NCI).
This is part of a sample that, as a whole, favours compounds with a hit. Of some 83,000 tested, about 20% had one in any assay.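 Values shown are percent growth following 48 h exposure of cells in 96-well plates to a single concentration of compound; below 10 was considered active.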 Unmarked numbers belong to inactive results. Calls of active or inactive are those of the source.

How the values were obtained:
Test in all cases: NCI-60 one-dose screen, 48 h (100 = growth as untreated, 0 = no growth, -100 = all killed)
Settings in all cases: 10 µM
[1] = system: NCI-H23 lung
[2] = system: NCI-H226 lung
[3] = system: NCI-H322M lung
[4] = system: NCI-H460 lung
[5] = system: HOP-92 NSCLC
[6] = system: NCI-H522 lung
[7] = system: A549/ATCC NSCLC
[8] = system: 786-0 renal
[9] = system: COLO 205 colon
[10] = system: HOP-62 NSCLC

SMILES	growth [1]	growth [2]	growth [3]	growth [4]	growth [5]	growth [6]	growth [7]	growth [8]	growth [9]	growth [10]
c1ccc2c(c1)Sc1ccccc1S2	99%	95.9%	92.5%	101%	81.8%	98.6%	94.2%	94.9%	111%	
O=S(=O)(O)c1cc(O)c2c(N=Cc3ccccc3O)c(S(=O)(=O)O)ccc2c1	101%	101%	93.7%	105%		91.4%	111%	99.8%	119%	
CCN(CC)c1ccc2nc3ccc(=[N+](CC)CC)cc-3oc2c1	-46.2% (active)	-46.9% (active)	10.7%	6.72% (active)	15.7%	-29.6% (active)	18.5%	34.9%	-69.9% (active)	
C=CCCCCCCCCCOC(C)=O	100%	96.7%	102%	109%	90.2%	102%		108%	110%	
O=C1c2ccccc2C(=O)c2c1ccc(C(=O)O)c2[N+](=O)[O-]	101%	107%	105%	109%		97%	103%	106%	108%	
CSC(=N\N=C\c1ccc(N(C)C)cc1)/N=C/N(C)C	112%	90%	102%	95.4%		107%	103%	103%	110%	
c1cc2cccc3c4cccc5cccc(c(c1)c23)c54	101%	98.8%	119%	109%	89.6%		125%		104%	
COc1ccc(C(O)c2ccccc2)cc1 (stereo not drawn)	97.6%	94%	93.7%	98.7%	93.4%	94.8%		100%	106%	
CCOC(=O)CCCC(=O)OCC	97.9%	104%	99.2%	105%	101%	105%	101%	102%	101%	
CN1C(=O)CN2CCc3ccccc3C2c2cc(Cl)ccc21 (stereo not drawn)	87.1%	60.8%	93.4%	97.5%	77.2%	75.7%		97.4%	110%	
S=C1NCc2cncnc2N1	109%	101%	114%	106%	95.6%		98.2%	106%	111%	
COC(=O)Nc1cccc(Cl)c1OC	107%	96.5%	107%	38.2%		92.7%	106%	104%	127%	
O=C(O)CCC(NC(=O)OCc1ccccc1)C(=O)O (stereo not drawn)	101%	98.8%	98.6%	111%	95.9%	99.6%		104%	113%	
CC1(c2ccccc2)NC(=O)NC1=O (stereo not drawn)	116%	98.3%	97.2%	118%	100%	99.4%	96.5%		130%	
CCOC(=O)C(O)C(O)C(=O)OCC (stereo not drawn)	100%	106%	102%	103%	94.1%	101%	104%	105%	106%	
CCOC(=O)CNN	102%	90.7%	98%	99.6%	99.4%	96.7%	101%	106%	110%	
CC(=O)Nc1c(C)cc(C)cc1C	101%	101%	103%	105%	69%	94%	102%		110%	
NC(=O)N/N=C\c1ccco1	108%	102%	94.1%	117%	102%	92.1%	110%	104%	119%	
O=C(Nc1cccc(NC(=O)Nc2cc(C(F)(F)F)ccc2Cl)c1)Nc1cc(C(F)(F)F)ccc1Cl	20.4%	34.3%	38%	4.58% (active)		-27.7% (active)	11.6%	51.7%	1.37% (active)	
COc1cccc(O)c1O	56.3%	101%	98.6%	103%	93.7%	79%	101%	88.1%	108%	
N#Cc1ccc(OC(=O)Nc2ccc(Cl)c(Cl)c2)cc1	39.6%	63.7%	89.4%	99.8%		24.5%	47.2%	89.5%	96.3%	
CCN(CC)CCNc1ccc(CO)c2sc3ccccc3c(=O)c12	44.9%	35.9%	50.9%	14.5%		-17.8% (active)	24.2%	49.6%	11.9%	
CCOC(=O)C1OC1c1ccccc1 (stereo not drawn)	98.6%	100%	101%	103%	99.2%	104%	102%	98.3%	102%	
CS(=O)CC1=NC(=N)N=C1CS(C)=O (stereo not drawn)	100%	102%	101%	106%	103%	99.9%	97.5%	102%	117%	

SMILES	growth [1]	growth [2]	growth [3]	growth [4]	growth [5]	growth [6]	growth [7]	growth [8]	growth [9]	growth [10]
CCCCC(CC)COC(C)=O (stereo not drawn)	100%	105%	98%	106%	95.6%	105%	105%	96%	100%	
OCCN(CCO)C(=S)S	102%	103%	103%	112%	109%	101%	94%	101%	114%	
CC(=O)Cc1ccc(-c2ccccc2)cc1	95.6%	91.5%	85.9%		96.3%	111%	94.8%	105%	115%	
NCC(=O)CCC(=O)O	93.8%	99.2%	107%	115%		107%	99.1%	103%	116%	
COCCCC/C(=N\OCCN)c1ccc(C(F)(F)F)cc1	100%	101%		106%	63.2%		102%	100%	101%	
Clc1ccc(-c2nnc(-c3cccc4ccccc34)o2)cc1	83.6%	87.6%	112%	96.4%		83.5%		110%	101%	
Cc1cc(OCCO)cc(C)c1Cl	106%	108%		114%	114%	114%	104%	97.3%	123%	
CC(O)COc1ccc(-c2ccccc2)cc1 (stereo not drawn)	108%	104%	112%		92.7%		107%		110%	
O=C(O)CCCc1ccccc1	103%	108%		115%	105%		102%	97.4%	110%	
N#C/C(=C\c1cc(O)c(O)c(O)c1)C(N)=O	102%	108%	110%	110%		76.5%	105%	94.6%	104%	
CNC(=O)c1ccccc1CC1(O)c2ccccc2Oc2ccccc21	71.5%	77%	51.8%	33.7%		24.8%	41.8%	74.8%	38%	
CCc1nc(N)nc(N)c1-c1ccc(Cl)cc1	64.4%	65.7%		21.2%	97.7%	83%	26.6%	35.9%	76.5%	64.2%
CC1CC(O)C2C3(C)CCCC2(COC3=O)C12CCC1(CCOC1=O)O2 (stereo not drawn)	109%		117%	95.4%	81.8%	107%	110%	99.1%	118%	111%
COc1ccc2c(NCCCCCCCCNc3c4ccccc4nc4cc(OC)ccc34)c3ccccc3nc2c1	-92.2% (active)	-65.3% (active)	-74.3% (active)		-100% (active)	-74.1% (active)	-64.7% (active)	-100% (active)	-100% (active)	
O=C1C=CC(=O)N1c1ccc(I)cc1Cl	100%	108%		109%		-29.7% (active)	46%	97%	113%	90.7%
CC12CC3CC1C(C(=O)O2)C3C(=O)O (stereo not drawn)	96.8%	105%		108%	107%	96%	96.3%	108%	102%	98.9%
COCCOCCCl	102%	101%	112%		95%	101%	106%	105%	107%	
NC(C(=O)O)c1ccc([N+](=O)[O-])cc1 (stereo not drawn)	105%	103%	111%	108%			109%	109%	104%	
CCOC(=O)CSc1c([N+](=O)[O-])ncn1C	95.6%	105%		104%	113%	99.9%	97.6%	111%	110%	98.6%
Cc1nc2ccccc2c2nnc(SCC(=O)N(Cc3ccccc3)c3ccccc3)n12	89.1%	94%			82.5%	70.9%		103%	101%	95.7%
CO[C@H]1C[C@@H]2CC[C@@H](C)[C@@](O)(O2)C(=O)C(=O)N2CCCC[C@H]2C(=O)O[C@H]([C@H](C)C[C@@H]2CC[C@@H](O)[C@H](OC)C2)CC(=O)[C@H](C)C=C(C)[C@@H](O)[C@@H](OC)C(=O)[C@H](C)C[C@H](C)/C=C/C=C/C=C1C	45.4%	62.2%	71.6%		30.7%	53.8%	39%	46.9%	61.3%	
COc1cc([C@@H]2c3cc4c(cc3[C@H](O)[C@H]3COC(=O)[C@H]23)OCO4)cc(OC)c1OC	13.1%	-9.84% (active)		9.21% (active)	11.3%		14.2%	12.4%	-57.8% (active)	
O=c1[nH]nc(SC2CCCCC2)c(=O)[nH]1	91.3%		96.8%	104%	82%	80.5%	91.4%			93.7%
O=C1N(C[P+](c2ccccc2)(c2ccccc2)c2ccccc2)CCCN1C[P+](c1ccccc1)(c1ccccc1)c1ccccc1	109%	102%	106%		79.5%	108%	101%	103%		

SMILES	growth [1]	growth [2]	growth [3]	growth [4]	growth [5]	growth [6]	growth [7]	growth [8]	growth [9]	growth [10]
CCC(C)(O)c1ccc(C)cc1 (stereo not drawn)	103%	103%		105%	103%	109%	111%	109%		98.1%
Cc1ccccc1N=C(c1ccccc1)C1C(=O)c2ccccc2C1=O	87.6%	90.4%		101%	72.7%	59%		88.6%	103%	98.8%
C=CCOC(=O)C(=O)OCC=C	110%	99.7%		112%	90%	96.6%	109%	106%	111%	92.7%
C[N+](C)=c1ccc2nc3c(cc(Nc4ccccc4)c4ccccc43)oc-2c1	31.6%	44.4%		65%	79.5%	42.3%	64.4%	72.8%	22.6%	67.6%
Cc1cc(Cc2cc(C)c(N)cc2N)c(N)cc1N	86.6%	81.7%			91.4%	89.4%	85.2%	104%	92.8%	88.1%
Cc1ccc(C(=O)NC2c3ccccc3Oc3ccccc32)cc1	70.4%	79%		59.8%	62.1%	41.2%	48.9%	25.7%	73.6%	32.2%
O=C(O)CNC(=O)c1ccccc1	107%		104%							
O=[N+]([O-])c1cccc2nsnc12	108%	93.9%		103%		103%	104%	114%	107%	
O=C(O)/C=C/c1ccc2c(c1)CCC2	113%	105%		103%			106%	101%	105%	94.6%
COC(=O)Nc1nc2ccc(C(=O)c3ccc(F)cc3)cc2[nH]1	31.8%	145%	40.5%	6% (active)		-52.1% (active)		26.4%	-37.7% (active)	
COC(=O)Nc1nc2ccc(C(=O)c3cccs3)cc2[nH]1	14.2%	0.146% (active)			63.9%		19.5%	19%	-40% (active)	
CC(=O)OC(C(=O)O)c1ccccc1 (stereo not drawn)	111%	110%			80.4%	107%	106%	109%	118%	112%
CCOC(=O)c1cc2cccc(OC)c2oc1=O	110%	106%	107%	110%		83.5%		95.5%	123%	
CCC(=O)Oc1ccc(OC)cc1	108%	105%	95.5%	104%			105%	105%	110%	
CC(=O)NC(N)=S	103%	103%		105%	89.7%	95.6%	96.1%	105%	120%	110%
Nc1ncnc2c1nc(N)n2C1OC(CO)C(O)C1O (stereo not drawn)	-22.9% (active)	-75.4% (active)			-29.8% (active)	-63.3% (active)	-25.8% (active)	-85.6% (active)	-86.8% (active)	-52.9% (active)
C=CCc1cc(C(C)=O)cc(OC)c1O	108%	109%		97.8%	125%	102%	95.8%	104%	118%	122%
S=C1CCCCCN1	105%		99.5%	106%	103%	105%	101%	107%	111%	92.9%
CC(=O)/C(Cc1ccccc1)=N/O	97.3%		105%	105%	68%	74.3%	95.4%	102%	97.9%	
COc1cc(C2c3cc4c(cc3C3OC(=O)C2C3CO)OCO4)cc(OC)c1OC (stereo not drawn)	14.7%		36.9%	0.82% (active)	45.7%	-30.5% (active)	14.9%	14.4%	-92.4% (active)	28.5%
CCOC(=O)c1ccc(NC(=S)P(=O)(c2ccccc2)c2ccccc2)cc1	102%		94.7%	71.3%	78.1%	113%	103%	101%	115%	105%
CCCCOC(=O)c1ccc(C(C)C)cc1	98.2%		96.3%	109%	88.2%	83.1%	77%	95.4%	110%	85.4%
CC(=O)OCC(=O)[C@@]1(O)CC[C@H]2[C@@H]3CC[C@@H]4C[C@H](O)CC[C@]4(C)[C@H]3C(=O)C[C@@]21C	103%		131%	108%	93.4%	90.4%	101%	105%	105%	
